Laboratory results reported in PubChem BioAssay (NCATS).
Records with an inconclusive call do not appear. A call without a number means that no potency is given here. Active and inactive are the calls of the source. Calls come from the whole dose curve; as a rule, active = well fitted curve in the direction sought with a large enough effect; inconclusive = small, poorly fitted or top-dose-only effect, or another doubt; inactive = no such curve, though single readings can be large; an effect the other way counts as inactive or inconclusive.

Assays:
[1] = NS1 protein of Zika virus - qHTS assay to identify small molecule inhibitors in human HEK 293 cells (AID 1347053); note: series mostly up to about 46 µM; nearly all actives have a fitted effect of over 55% in size
Procedure, shortened: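 In this cell-based screen, HEK 293 cultures received compound for one hour before Zika MR766 at MOI = 0.5. NS1 was quantified 24 hours later by TR-FRET, normalized to virus-free wells and infected wells.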

[2] = qHTS of pediatric cancer cell lines to identify multiple opportunities for drug repurposing: Primary screen for TC32 cells (AID 1347089); note: nearly all actives have a fitted effect of over 60% in size; note: potency is the fitted concentration of half-maximal effect
Procedure, shortened: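 Measured quantity: luminescence from CellTiter-Glo, reflecting metabolically active TC32 cells following 48 h of compound. Curves came straight from multi-point titrations, with 8 or 11 points in primary and 11 in confirmatory screening.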

[3] = qHTS of pediatric cancer cell lines to identify multiple opportunities for drug repurposing: Primary screen for DAOY cells (AID 1347090); note: nearly all actives have a fitted effect of over 55% in size; note: potency is the fitted concentration of half-maximal effect
Procedure, shortened: (§1)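 Cell viability, CellTiter-Glo luminescence; 500-1,000 cells/well, 8- or 11-point titration, 48 h compound exposure at 37 degrees C, 5% CO2. Controls: DMSO neutral, bortezomib 2.3 µM final as positive.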

[4] = qHTS of pediatric cancer cell lines to identify multiple opportunities for drug repurposing: Primary screen for SJ-GBM2 cells (AID 1347091); note: potency is the fitted concentration of half-maximal effect
Procedure, shortened: as §1

[5] = qHTS of pediatric cancer cell lines to identify multiple opportunities for drug repurposing: Primary screen for A673 cells (AID 1347092); note: nearly all actives have a fitted effect of over 45% in size; note: potency is the fitted concentration of half-maximal effect
Procedure, shortened: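 Cells are plated, rested 5 h, dosed by pintool, incubated 48 h, then lysed with CellTiter-Glo and read by luminescence. DMSO is the neutral control; bortezomib at 2.3 uM final is the positive control.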

[6] = qHTS of pediatric cancer cell lines to identify multiple opportunities for drug repurposing: Primary screen for SK-N-MC cells (AID 1347093); note: potency is the fitted concentration of half-maximal effect
Procedure, shortened: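 Metabolically active cells were quantified by ATP-dependent luminescence (CellTiter-Glo, 15 min at room temperature) following 48 h treatment. Cells had been plated at 500-1,000 per well and settled for 5 h beforehand.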

| SMILES | Potency [1] | Potency [2] | Potency [3] | Potency [4] | Potency [5] | Potency [6] |
| --- | --- | --- | --- | --- | --- | --- |
| N#CNC(=NCCCCCCOc1ccc(Cl)cc1)Nc1ccncc1 | inactive | 0.0033 µM (active) | 14.8 µM (active) | 0.001 µM (active) | 0.0023 µM (active) | 0.0033 µM (active) |
| NC1=N[C@H]2[C@H](CS[C@H]2CCCCC(=O)O)N1 | inactive | inactive | inactive | inactive | inactive | inactive |
| C=C1C(=CC=C2CCC[C@]3(C)[C@@H]([C@H](C)CCCC(C)(C)O)CC[C@@H]23)C[C@@H](O)C[C@@H]1O | inactive | 16.5 µM (active) | 4.69 µM (active) | 13.2 µM (active) | 1.48 µM (active) | 1.48 µM (active) |
| OCC(O)C(O)C(O)CO (stereo not drawn) | inactive | inactive | inactive | inactive | inactive | inactive |
| COc1ccc(C(C)=O)c(O)c1 | inactive | inactive | 1.87 µM (active) | inactive | 2.96 µM (active) | 0.0372 µM (active) |
| C[C@H](CCC(=O)O)[C@H]1CC[C@H]2[C@@H]3[C@H](O)C[C@@H]4C[C@H](O)CC[C@]4(C)[C@@H]3CC[C@]12C | inactive | inactive | inactive | inactive | inactive | inactive |
| NC(=NCCCCCCN=C(N)N=C(N)Nc1ccc(Cl)cc1)N=C(N)Nc1ccc(Cl)cc1 | inactive | inactive | 5.9 µM (active) | 13.2 µM (active) | 2.96 µM (active) | 2.09 µM (active) |
| CCCCCCCCCCCCCCCC(=O)OC[C@@H](NC(=O)C(Cl)Cl)[C@H](O)c1ccc([N+](=O)[O-])cc1 | inactive | inactive | inactive | inactive | inactive | inactive |
